# Source: PubChem BioAssay
# Activity calls are given as the source filed them.
# How the values were obtained:
# [1] = small molecules captured by biotinylated probe aFSTL3 – biochemical, small-molecule microarray, fluorescence 635/667, stem cell growth factor project, primary screen (AID 1064); conditions: higher = more signal;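 note: measures binding of the biotinylated anti-FSTL3 antibody to printed compounds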
# [2] = binders from COS7 lysate, DM2A8 probe, primary screen, torsin A project, cell lysate, small-molecule microarray, fluorescence 635/667 (AID 1065); conditions: higher = more signal, COS7 lysate expressing mutant human TOR1A
# [3] = small molecules captured by biotinylated probe aFGF2 – biochemical, small-molecule microarray, fluorescence 635/667, stem cell growth factor project, primary screen (AID 1067); conditions: higher = more signal;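 note: measures binding of biotinylated aFGF2 protein to printed compounds on slides; z-score merges feature fluorescence and signal-to-noise across triplicate slides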
# [4] = small molecules captured by biotinylated probe aFGF10 – biochemical, small-molecule microarray, fluorescence 635/667, stem cell growth factor project, primary screen (AID 1071); conditions: higher = more signal;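 note: score merges 667 nm spot intensity and signal to noise from triplicate slides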
# [5] = biological target: Neurogenic locus notch homolog protein 2 (Homo sapiens) (UniProt Q04721); assay: small molecules binding Notch2 protein – biochemical, small-molecule microarray, 635 nm fluorescence, stem cell growth factors, primary screen (AID 1073); conditions: higher = more signal
# [6] = biological target: Pro-neuregulin-1, membrane-bound isoform (Homo sapiens) (UniProt Q02297); assay: small molecules binding neuregulin-1 protein – biochemical, small-molecule microarray, fluorescence 635/667, psychiatric disease protein project, primary screen (AID 1075); conditions: NRG1 binding, 635 nm fluorescence, higher = more signal;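 note: score combines 667 nm spot fluorescence with signal to noise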
# [7] = tested on: Neuregulin-1 EGF-like domain; assay: small molecules binding NRG1 EGF domain – biochemical, small-molecule microarray, 635 nm fluorescence, primary screen (AID 1081); conditions: higher = more signal;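 note: binding of the protein to compounds printed on small-molecule microarray slides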
# [8] = FRG1 expression reporter modulators in myotubes – cell-based, C2C12 myotubes, firefly/Renilla luciferase, luminescence, FRG1 inhibition for FSHD, primary screen (AID 1084); conditions: FRG1 promoter luciferase, higher = more signal, called active from +8 up or from −8 down
# [9] = small molecules captured by biotinylated probe aFST – biochemical, small-molecule microarray, fluorescence 635/667, stem cell growth factor project, primary screen (AID 1086); conditions: higher = more signal;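 note: score merges 667 nm fluorescence with signal-to-noise of each printed compound spot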
# [10] = binders of probe aHhip on microarray, primary screen, stem cell growth factor project, biochemical, small-molecule microarray, fluorescence 635/667 (AID 1087); conditions: higher = more signal;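 note: score merges spot fluorescence at 667nm with spot signal to noise ratio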
# [11] = tested on: PRMT1 (protein arginine N-methyltransferase 1); assay: small molecules binding arginine methyltransferase PRMT1 – biochemical, small-molecule microarray, 635 nm fluorescence, primary screen (AID 1088); conditions: higher = more signal;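 note: binding of Prmt1 protein to compounds spotted on small-molecule microarray slides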
# [12] = growth effects on S. cerevisiae YJM789 – YJM789 clinical isolate, OD600, 24 h, basal, primary screen (AID 1089); conditions: higher = more signal, called active from +8 up or from −8 down;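 note: growth of clinical yeast isolate S. cerevisiae YJM 789 seeded 1000 cells per well; test concentration not given here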
# [13] = S. pombe growth modifiers, basal conditions – strain 972, OD600, 24 h, no modulator, primary screen (AID 1090);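 note: basal condition with compound alone and no growth modifier present; test concentration not given here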; conditions: S. pombe 972 growth, higher = more signal, called active from +8 up or from −8 down
# [14] = budding yeast growth modifiers under rapamycin – strain BY4716, OD600, 96 h, primary screen (AID 1091); note: test concentration not given here; conditions: S. cerevisiae BY4716 + rapamycin, higher = more signal, called active from +8 up or from −8 down
# [15] = biological target: Torsin-1A-interacting protein 2 (Homo sapiens) (UniProt Q8NFQ8); assay: small molecules binding lysate-expressed LULL1 – cell lysate, human LULL1 lysate, 635/667 nm fluorescence, primary screen (AID 1092); conditions: small-molecule microarray, hLULL1 lysate binding, 635 nm fluorescence; higher = more signal;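 note: probe is lysate of COS7 cells overexpressing human LULL1; score merges per-feature 667 nm fluorescence with signal-to-noise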
# [16] = optical density change of DRC41 E. coli – strain DRC41, OD650, 24 h, E. coli filamentation project, primary screen (AID 1093);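 note: MC1000 strain lacking acrAB efflux and sulA so SOS filamentation is blocked; test concentration not given here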; conditions: E. coli DRC41 growth, higher = more signal, called active from +8 up or from −8 down
# [17] = probe aLefty2 binding to arrayed compounds – biochemical, biotinylated probe, 635/667 nm fluorescence, primary screen (AID 1094); conditions: small-molecule microarray, higher = more signal;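 note: score merges spot fluorescence near 667 nm with spot signal-to-noise ratio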
# [18] = tested on: Noggin (protein binding on small-molecule microarray); assay: small molecules binding Noggin protein – biochemical, 635/667 nm fluorescence, primary screen (AID 1095); conditions: 635 nm fluorescence, higher = more signal;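 note: score merges 667 nm feature fluorescence with signal to noise over triplicate slides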
# [19] = biological target: Neurogenic locus notch homolog protein 3 (Homo sapiens) (UniProt Q9UM47); assay: small molecules binding NOTCH3 protein – biochemical, 635/667 nm fluorescence, primary screen (AID 1096); conditions: small-molecule microarray, 635 nm fluorescence, higher = more signal
# [20] = probe aEGFR binding to arrayed compounds – biochemical, biotinylated probe, 635/667 nm fluorescence, primary screen (AID 1097); conditions: small-molecule microarray, higher = more signal;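 note: probe is a biotinylated anti-EGFR antibody binding compounds printed on slides; score combines fluorescence near 667 nm and signal to noise of each spot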
# Sequence of Neurogenic locus notch homolog protein 3 (Homo sapiens) (Q9UM47 whole entry, looked up): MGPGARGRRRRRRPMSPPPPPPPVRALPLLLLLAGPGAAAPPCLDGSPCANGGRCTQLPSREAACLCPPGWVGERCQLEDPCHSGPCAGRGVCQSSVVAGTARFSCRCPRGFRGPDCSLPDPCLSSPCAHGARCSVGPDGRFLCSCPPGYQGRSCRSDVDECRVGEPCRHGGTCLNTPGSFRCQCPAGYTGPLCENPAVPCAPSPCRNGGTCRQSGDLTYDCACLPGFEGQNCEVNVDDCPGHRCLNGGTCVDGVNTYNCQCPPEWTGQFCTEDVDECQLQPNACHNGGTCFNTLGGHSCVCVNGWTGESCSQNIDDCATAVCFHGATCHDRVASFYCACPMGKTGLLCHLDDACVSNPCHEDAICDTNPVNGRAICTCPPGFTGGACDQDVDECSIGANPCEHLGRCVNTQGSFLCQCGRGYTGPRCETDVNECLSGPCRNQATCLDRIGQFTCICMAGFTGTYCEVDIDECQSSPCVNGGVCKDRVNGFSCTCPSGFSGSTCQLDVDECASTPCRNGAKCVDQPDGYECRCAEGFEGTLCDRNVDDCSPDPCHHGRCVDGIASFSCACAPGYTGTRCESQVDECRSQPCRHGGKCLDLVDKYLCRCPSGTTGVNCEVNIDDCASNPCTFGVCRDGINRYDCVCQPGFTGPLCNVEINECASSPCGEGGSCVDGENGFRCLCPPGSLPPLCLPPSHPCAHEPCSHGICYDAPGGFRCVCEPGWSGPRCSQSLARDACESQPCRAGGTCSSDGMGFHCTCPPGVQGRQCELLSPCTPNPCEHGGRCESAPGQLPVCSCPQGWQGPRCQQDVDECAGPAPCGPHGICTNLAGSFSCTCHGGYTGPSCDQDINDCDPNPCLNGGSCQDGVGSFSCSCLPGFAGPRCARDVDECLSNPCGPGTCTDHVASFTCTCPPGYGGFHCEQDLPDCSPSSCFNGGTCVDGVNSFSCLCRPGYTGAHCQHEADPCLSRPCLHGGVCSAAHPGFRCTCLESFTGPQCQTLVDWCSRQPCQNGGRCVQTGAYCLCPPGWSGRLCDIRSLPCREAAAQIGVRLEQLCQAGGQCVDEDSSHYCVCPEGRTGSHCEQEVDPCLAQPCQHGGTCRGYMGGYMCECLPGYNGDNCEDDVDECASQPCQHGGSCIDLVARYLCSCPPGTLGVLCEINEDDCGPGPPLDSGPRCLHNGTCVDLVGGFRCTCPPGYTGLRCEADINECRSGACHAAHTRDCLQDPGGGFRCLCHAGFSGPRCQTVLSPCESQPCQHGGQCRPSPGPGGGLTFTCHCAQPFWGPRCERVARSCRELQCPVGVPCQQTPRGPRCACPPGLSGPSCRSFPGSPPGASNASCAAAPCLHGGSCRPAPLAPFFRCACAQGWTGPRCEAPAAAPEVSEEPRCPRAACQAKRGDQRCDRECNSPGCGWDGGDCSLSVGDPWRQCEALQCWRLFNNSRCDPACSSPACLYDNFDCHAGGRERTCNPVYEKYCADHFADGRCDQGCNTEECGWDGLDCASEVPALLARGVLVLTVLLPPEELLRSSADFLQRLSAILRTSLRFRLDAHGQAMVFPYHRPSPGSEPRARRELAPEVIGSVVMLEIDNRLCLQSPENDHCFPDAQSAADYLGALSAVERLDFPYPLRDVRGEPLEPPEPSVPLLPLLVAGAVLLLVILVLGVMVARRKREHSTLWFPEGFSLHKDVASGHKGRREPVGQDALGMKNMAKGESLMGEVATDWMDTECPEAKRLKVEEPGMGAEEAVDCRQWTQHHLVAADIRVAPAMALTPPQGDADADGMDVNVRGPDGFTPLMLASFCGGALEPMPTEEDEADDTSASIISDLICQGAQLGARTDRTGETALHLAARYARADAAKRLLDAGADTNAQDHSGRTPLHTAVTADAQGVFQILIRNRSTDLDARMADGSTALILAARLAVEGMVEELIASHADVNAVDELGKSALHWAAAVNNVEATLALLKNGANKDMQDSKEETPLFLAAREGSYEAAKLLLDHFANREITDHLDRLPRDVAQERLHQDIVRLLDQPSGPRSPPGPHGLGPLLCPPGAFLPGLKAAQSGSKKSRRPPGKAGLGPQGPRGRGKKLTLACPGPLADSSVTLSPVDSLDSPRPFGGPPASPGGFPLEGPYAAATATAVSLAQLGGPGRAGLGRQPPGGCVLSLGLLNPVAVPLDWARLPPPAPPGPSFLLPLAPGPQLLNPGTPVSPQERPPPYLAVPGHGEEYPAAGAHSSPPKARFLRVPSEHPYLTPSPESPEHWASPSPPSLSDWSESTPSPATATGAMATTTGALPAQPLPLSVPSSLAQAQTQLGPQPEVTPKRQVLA
# Sequence of Neurogenic locus notch homolog protein 2 (Homo sapiens) (Q04721 whole entry, looked up, canonical isoform): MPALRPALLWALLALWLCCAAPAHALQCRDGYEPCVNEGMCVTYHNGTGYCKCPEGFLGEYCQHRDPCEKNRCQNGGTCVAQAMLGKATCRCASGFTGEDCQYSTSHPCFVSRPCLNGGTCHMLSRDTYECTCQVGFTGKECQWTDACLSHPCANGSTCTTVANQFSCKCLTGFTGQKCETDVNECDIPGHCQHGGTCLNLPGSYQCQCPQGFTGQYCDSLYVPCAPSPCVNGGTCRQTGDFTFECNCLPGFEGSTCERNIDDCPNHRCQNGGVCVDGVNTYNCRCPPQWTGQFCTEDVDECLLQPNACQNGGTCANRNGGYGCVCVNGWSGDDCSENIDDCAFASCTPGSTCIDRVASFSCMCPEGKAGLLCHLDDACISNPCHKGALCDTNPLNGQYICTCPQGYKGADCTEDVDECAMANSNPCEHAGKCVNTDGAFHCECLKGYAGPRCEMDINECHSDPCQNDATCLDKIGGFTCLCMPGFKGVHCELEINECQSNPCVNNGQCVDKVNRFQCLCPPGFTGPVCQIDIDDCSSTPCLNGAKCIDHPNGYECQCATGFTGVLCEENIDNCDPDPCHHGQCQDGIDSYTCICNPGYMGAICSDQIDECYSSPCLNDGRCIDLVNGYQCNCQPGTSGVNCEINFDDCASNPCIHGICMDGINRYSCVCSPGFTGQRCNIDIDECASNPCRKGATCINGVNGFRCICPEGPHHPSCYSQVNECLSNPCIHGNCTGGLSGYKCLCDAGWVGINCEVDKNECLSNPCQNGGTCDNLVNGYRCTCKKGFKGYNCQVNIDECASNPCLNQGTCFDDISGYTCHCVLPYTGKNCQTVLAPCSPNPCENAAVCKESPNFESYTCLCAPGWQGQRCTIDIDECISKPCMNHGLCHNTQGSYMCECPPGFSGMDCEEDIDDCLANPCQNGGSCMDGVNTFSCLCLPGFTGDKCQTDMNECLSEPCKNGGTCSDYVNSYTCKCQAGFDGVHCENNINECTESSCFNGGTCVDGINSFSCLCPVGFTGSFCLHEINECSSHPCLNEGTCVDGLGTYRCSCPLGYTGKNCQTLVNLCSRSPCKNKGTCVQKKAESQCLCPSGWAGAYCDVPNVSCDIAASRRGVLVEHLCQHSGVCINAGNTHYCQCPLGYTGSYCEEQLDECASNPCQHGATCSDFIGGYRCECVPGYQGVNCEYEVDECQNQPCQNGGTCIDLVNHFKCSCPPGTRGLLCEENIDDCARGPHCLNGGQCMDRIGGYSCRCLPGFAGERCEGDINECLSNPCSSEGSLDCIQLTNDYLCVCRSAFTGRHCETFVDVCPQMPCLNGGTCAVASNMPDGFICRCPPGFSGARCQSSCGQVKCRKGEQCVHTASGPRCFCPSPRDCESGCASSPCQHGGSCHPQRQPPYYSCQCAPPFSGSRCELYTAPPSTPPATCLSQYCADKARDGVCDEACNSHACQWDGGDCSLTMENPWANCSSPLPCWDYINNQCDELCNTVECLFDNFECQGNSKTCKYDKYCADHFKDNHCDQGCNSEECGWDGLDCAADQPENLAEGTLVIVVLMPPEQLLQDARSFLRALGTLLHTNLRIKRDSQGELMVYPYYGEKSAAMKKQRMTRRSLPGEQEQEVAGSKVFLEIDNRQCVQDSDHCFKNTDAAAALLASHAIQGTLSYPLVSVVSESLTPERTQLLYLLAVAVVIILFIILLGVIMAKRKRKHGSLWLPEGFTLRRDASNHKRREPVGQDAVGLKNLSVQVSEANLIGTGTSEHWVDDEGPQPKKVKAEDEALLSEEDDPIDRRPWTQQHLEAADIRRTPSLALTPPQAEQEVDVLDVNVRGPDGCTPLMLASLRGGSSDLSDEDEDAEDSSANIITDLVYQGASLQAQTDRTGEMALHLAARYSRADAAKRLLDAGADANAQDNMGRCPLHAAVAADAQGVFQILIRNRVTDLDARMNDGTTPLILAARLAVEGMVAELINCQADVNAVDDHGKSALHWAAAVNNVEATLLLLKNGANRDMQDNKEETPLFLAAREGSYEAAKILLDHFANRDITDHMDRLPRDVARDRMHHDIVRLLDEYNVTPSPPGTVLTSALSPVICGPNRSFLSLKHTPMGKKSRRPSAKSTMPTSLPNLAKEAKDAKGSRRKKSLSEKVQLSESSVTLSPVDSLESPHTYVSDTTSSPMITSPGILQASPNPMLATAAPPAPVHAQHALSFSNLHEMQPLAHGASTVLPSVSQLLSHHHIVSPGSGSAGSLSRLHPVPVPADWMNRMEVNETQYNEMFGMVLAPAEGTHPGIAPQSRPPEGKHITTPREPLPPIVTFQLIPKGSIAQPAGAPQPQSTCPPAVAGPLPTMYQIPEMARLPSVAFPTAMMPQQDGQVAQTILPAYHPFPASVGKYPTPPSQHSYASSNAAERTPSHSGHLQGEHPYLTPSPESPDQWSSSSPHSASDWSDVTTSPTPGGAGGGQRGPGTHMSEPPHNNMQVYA
Structure (SMILES),composite z-score [1],composite z-score [2],composite z-score [3],composite z-score [4],composite z-score [5],composite z-score [6],composite z-score [7],z-score [8],composite z-score [9],composite z-score [10],composite z-score [11],z-score [12],z-score [13],z-score [14],composite z-score [15],z-score [16],composite z-score [17],composite z-score [18],composite z-score [19],composite z-score [20]
CCCCN1CC=CC23O[C@@H]4/C=C\CCC(C)OC(=O)C4[C@H]2C(=O)N(C(CO)C(C)C)[C@@H]3C1=O (stereo not given in full),-0.513,0.642,-0.0976,0.291,-0.358,0.362,1.45,-0.095 (inactive),-0.19,-0.201,0.738,-0.824 (inactive),-0.753 (inactive),-0.528 (inactive),2.77,-0.318 (inactive),-0.166,0.21,0.395,-0.123
Cc1ccc(S[C@]2(C(=O)NCCCN(C)C)CC(=O)N(C3CCCCC3)[C@@H]2c2ccc(CO)cc2)cc1,0.655,-1.19,-0.0885,-0.418,-0.503,1.43,0.98,-0.404 (inactive),-0.249,-0.132,-0.0316,-0.96 (inactive),-2.22 (inactive),-0.655 (inactive),0.555,0.457 (inactive),0.0321,-0.561,-0.662,-0.106
C=C(COC)/C(=C/C[C@H](OC(=O)c1ccncc1)c1ccccc1OCCO)c1cnc2ccccc2c1,-0.776,0.171,-0.0524,1.18,1.34,1.47,1.24,1.01 (inactive),1.07,-0.242,1.54,-1.77 (inactive),-0.997 (inactive),-0.252 (inactive),2.94,0.395 (inactive),-0.345,1.44,1.02,0.0024
[N-]=[N+]=Nc1ccccc1[C@@H]1OC(c2ccc(OCCCO)cc2)=N[C@]1(Cc1ccccc1)C(=O)NCC(O)CO (stereo not given in full),1.45,2.11,0.148,0.881,0.138,1.66,1.06,-0.992 (inactive),1.25,0.28,1.55,-0.281 (inactive),-1.4 (inactive),1.32 (inactive),2.65,1.05 (inactive),0.589,0.244,0.0643,0.206
O=C1O[C@@H](c2ccccc2)[C@@H](c2ccccc2)N2[C@@H](c3ccc(O)cc3)[C@]3(C(=O)Nc4ccc(C#CC5(O)CCCCCC5)cc43)[C@@H](C(=O)NC[C@H](O)c3ccccc3)[C@H]12,0.107,-0.363,-0.0255,0.753,-0.226,1.02,0.538,0.106 (inactive),-0.405,-0.236,1.26,0.21 (inactive),-0.0625 (inactive),1.24 (inactive),2.05,-0.255 (inactive),-0.242,-0.0578,-0.0872,-0.162
C=CC[C@@]1(C(=O)N2CCOCC2)N=C(c2ccc(OCCCO)cc2)O[C@@H]1c1ccccc1CN=[N+]=[N-],-0.0448,0.326,0.141,1.01,1.62,1.53,1.15,-1.21 (inactive),1.17,0.0722,1.56,0.0366 (inactive),0.472 (inactive),-0.74 (inactive),3.28,0.0893 (inactive),0.691,0.355,1.09,0.776
